# Screening data: PubChem, several laboratories
# ADAM10 inh = inhibitors of human ADAM10 | O14672 | recombinant ADAM10, EDANS/DABCYL FRET peptide cleavage, 3 h | inhibition, % at 7 µM | 0.62% of 370,000 active | AID 720582;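 active = inhibition above a per-campaign cutoff equal to the mean of compounds falling between control-based bounds plus 3 SD, cut at about 20% in these data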;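 note: 0% = DMSO wells while the 100% control is not disclosed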
# Target sequence (O14672 214-748 limits assumed): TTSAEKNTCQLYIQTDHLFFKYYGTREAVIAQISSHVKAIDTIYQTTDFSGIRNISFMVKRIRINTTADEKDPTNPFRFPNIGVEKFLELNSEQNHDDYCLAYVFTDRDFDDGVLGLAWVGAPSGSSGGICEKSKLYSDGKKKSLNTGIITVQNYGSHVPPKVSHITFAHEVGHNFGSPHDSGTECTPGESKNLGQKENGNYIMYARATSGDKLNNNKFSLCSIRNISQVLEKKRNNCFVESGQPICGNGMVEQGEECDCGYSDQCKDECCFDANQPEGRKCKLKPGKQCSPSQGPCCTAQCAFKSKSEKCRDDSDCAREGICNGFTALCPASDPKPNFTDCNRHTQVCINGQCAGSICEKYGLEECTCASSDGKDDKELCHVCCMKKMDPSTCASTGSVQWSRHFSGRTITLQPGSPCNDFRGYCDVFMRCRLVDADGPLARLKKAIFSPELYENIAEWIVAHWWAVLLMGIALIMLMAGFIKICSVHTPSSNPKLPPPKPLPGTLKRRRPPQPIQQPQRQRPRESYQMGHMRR
# ADAM17 inh = inhibitors of human ADAM17; recombinant ADAM17, EDANS/DABCYL FRET peptide cleavage; AID 720648; 0.83% of 370,000 active; inhibition, % at 6.95 µM;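 active = inhibition above the mean of compounds lying between control limits plus 3 SD, set per campaign, cut at about 8.5% in these data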;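 note: 0% = DMSO-only wells as the low control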
# Ecoli rRNA inh = inhibits bacterial ribosomal RNA function over humanized ribosomes | E. coli WT GFP vs humanized-ribosome RFP mutants, fluorescence, 24 h; active compounds read low; DMSO median 0, no signal -100 | GFP signal change (wild-type ribosome), % (no concentration beside the values) | 1.6% of 350,000 active | AID 720706;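 active = significant combined selectivity score with lowered wild-type GFP, culture density cut under 30%, mutant RFP and density less affected; inactive = any of these conditions unmet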
# FGF22 binding = FGF22 (human) thermal shift binding; Q9HCT0; recombinant FGF22 thermal shift, SYPRO orange fluorescence; percent of sucrose octasulfate shift, DMSO zero; activity (Tm shift, normalised), % at 9.99 µM; 1.5% of 340,000 active; AID 651658;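 active = mean Tm shift, scaled 0 neutral to 100 positive control, at about 1.3% or above, every replicate too, limit read from the data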
# proKLK7 act = proKLK7 (human) activation, primary screen; 0.9% of 370,000 active; P49862; purified proKLK7, EDANS-DABCYL substrate fluorescence; 100% is mature enzyme control, 0% vehicle; activation, % at 7 µM;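 active = activation above the mean of all tested compounds plus 3 SD, computed per campaign excluding outliers beyond control limits, cut at about 13% in these data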
# Starred values were filed as active, the others as inactive; i = inactive; / = no result shown. The list is not random: actives were taken first. Their share in the collection is about 3.8%.
SMILES,ADAM10 inh,ADAM17 inh,Ecoli rRNA inh,FGF22 binding,proKLK7 act
C[C@H](CO)N1C[C@H](C)[C@@H](CN(C)Cc2ccccc2)OCCCC[C@H](C)Oc2ccc(NC(=O)CCC(F)(F)F)cc2C1=O,/,/,3.8,/,/
COc1cccc(F)c1C(C[N+](=O)[O-])c1c(N)n(C)c(=O)n(C)c1=O (centres undefined),-6.8,-3.3,-24.1*,0.1,0.4
CC(=O)N1[C@H](CO)[C@H](c2ccc(C3=CCCCC3)cc2)[C@@H]1CNC(=O)CC1CC1,/,/,-6.6,/,/
CCOC(=O)c1sc2nc(C)nc(N3CCCCC3C)c2c1C (centres undefined),7.1,0.4,-26.5*,0.0,0.3
COc1ccc(N2C(=O)CC(Sc3nnc(-c4ccccc4F)n3C)C2=O)cc1 (centres undefined),1.8,1.0,13.8,43.5*,0.0
O=C(CC(CC(=O)c1ccccc1)c1ccccn1)c1ccccc1,-13.0,2.9,-17.9,44.1*,0.2
O=C1N/C(=N\S(=O)(=O)Cc2ccccc2)S/C1=C/c1cc([N+](=O)[O-])ccc1O,2.7,-0.9,-20.0*,0.0,-0.4
COCCNC(=S)N1CCN(C(c2ccccc2)c2ccccc2)CC1,11.0,-0.1,-1.4,0.0,0.7
CC(CCc1ccc(O)cc1)NCCC(c1ccccc1)c1ccccc1 (centres undefined),4.8,-3.1,-55.5,0.2,0.2
O=C(NCc1ccccc1)C(c1ccccc1)N(C(=O)c1csnn1)c1ccccc1 (centres undefined),-0.3,0.5,/,42.9*,0.4
Cc1c(C(=O)NCc2ccc3c(c2)OCCO3)sc(=O)n1Cc1ccc2c(c1)OCO2,-1.7,1.9,-11.6,-0.1,0.1
COc1ccc(CN(CC(O)COCc2ccccc2)S(=O)(=O)c2ccccc2Br)cc1OC (centres undefined),6.8,5.6,-20.8*,-0.3,0.6
CC(C)CCNC(=O)COc1cccc2c1OC(C)(C)C2,-4.8,-2.5,-13.1,43.1*,1.1
Cc1cccc(OCC(=O)N2CCN(c3nnc(-c4ccccc4)c4ccccc34)CC2)c1,-2.8,0.9,-42.7*,-0.1,-0.2
CCN(CC)S(=O)(=O)c1cccc(-c2nnc(SCC(=O)NC)n2N)c1,2.6,-2.5,12.9,43.8*,-0.6
C[C@H](CO)N1C[C@H](C)[C@H](CN(C)C(=O)c2ccc(F)cc2)Oc2cc(C3=CCCC3)ccc2S1(=O)=O,/,/,-2.1,/,/
O=C(NC(=S)NCc1ccc(Cl)cc1Cl)c1ccco1,3.2,0.3,-8.8,43.3*,0.5
Cc1ccc(CSc2nnc(C)c(=O)[nH]2)cc1,3.5,-0.1,-6.0,43.0*,0.2
C[C@H]1CN(C)C(=O)c2cc(N(C)C)ccc2O[C@H]1CN(C)C,/,/,-0.8,/,/
Cc1cccc(NC(=O)CN2C(=O)S/C(=C\c3cccn3-c3cccc(C(=O)O)c3)C2=O)c1,6.4,0.8,6.0,43.4*,-0.1
COc1ccc(C(=O)NNC(=O)c2ccccn2)cc1,9.5,-2.1,7.0,43.8*,-0.6
CC(C)(O)C#Cc1ccc(C(=O)N2CCN(c3ccccc3)CC2)cc1,-7.7,-0.2,/,43.1*,-0.6
Cc1cccc(NC(=O)COc2ccc(Br)cc2/C=N/O)c1,13.4,3.6,-43.6*,-0.1,-1.0
NC(=O)Nc1ccc(C(=O)OCC(=O)c2c[nH]c3ccccc23)cc1,7.9,2.2,-1.8,44.0*,-0.3
CCCc1cc(=O)oc2c3c(cc(OCC(=O)NCc4ccncc4)c12)OC(C)(C)CC3,i,i,/,0.5,-6.8
SMILES,ADAM10 inh,ADAM17 inh,Ecoli rRNA inh,FGF22 binding,proKLK7 act
CN(CCC#N)C(=O)COC(=O)c1ccccc1OCc1ccccc1Cl,3.9,-0.5,-24.4,/,0.2
NC(=O)c1cc(C(=O)c2cccc(Cl)c2Cl)c[nH]1,-7.5,1.0,-48.1*,0.2,0.0
COc1ccc(/C=C/C(=O)Nc2cccc(F)c2)cc1S(=O)(=O)N1CCOCC1,8.3,-3.3,-26.7*,0.4,0.0
CSc1ccc(-c2nc(CN3CCCCC3c3cccnc3)c(C)o2)cc1 (centres undefined),1.6,-11.4,-21.4*,-0.1,0.2
CN1C(=O)c2cc(NC(=O)c3ccccc3Cl)ccc2OC[C@@H]2O[C@H](CC(=O)O)CC[C@@H]21,/,/,1.2,0.0,/
CCc1cccc(N=c2c([N+](=O)[O-])nn(-c3ccc4c(c3)OCCO4)n2O)c1,9.8,7.3,-2.4,43.3*,0.3
Cc1ccc(-n2nc3cc(C)c(N)cc3n2)cc1,-369.5,-96.5,/,/,0.2
COC(=O)c1scc(S(=O)(=O)C(C)C)c1N/N=C(\C#N)C(=O)c1ccc(Cl)cc1,-1.6,-2.1,-43.4*,-1.0,0.2
CC(C)[C@H](NC(=O)c1ccccc1Cl)C(=O)Nc1nc(-c2ccccn2)cs1,0.5,-3.8,-28.7*,0.1,0.2
COCC(=O)Nc1ccc2c(c1)OC[C@H](C)N(Cc1cncnc1)C[C@@H](C)[C@H](OC)CN(C)C2=O,/,/,2.7,/,/
Cc1onc(-c2ccccc2)c1C(=O)Nc1ccc(NC(=O)c2c(-c3ccccc3)noc2C)cc1,-6.8,-2.8,0.2,0.0,-0.2
COc1ccc(NC(=O)N(C)C[C@@H]2OCCCC[C@H](C)Oc3ccc(NS(=O)(=O)c4ccc(OC)cc4)cc3C(=O)N([C@H](C)CO)C[C@H]2C)cc1,/,/,-4.2,-0.7,/
O=C(N[C@@H]1CC[C@H](CC(=O)N2CCOCC2)O[C@H]1CO)c1cccc(F)c1,/,/,-0.4,0.1,/
CCCC(=O)Nc1ccc2c(c1)OC[C@@H](C)N(CCc1ccccc1)C[C@H](C)[C@H](OC)CN(C)C2=O,/,/,-0.1,/,/
N#C[C@@H]1[C@H](c2ccc(-c3ccccc3F)cc2)[C@H](CO)N1C(=O)Cc1ccccc1,/,/,-15.2,0.0,/
CN1C(=O)c2cc(NC(=O)c3ccc(F)c(F)c3)ccc2OC[C@H]2O[C@@H](CC(=O)N[C@@H]3CCN(Cc4ccccc4)C3)CC[C@@H]21,/,/,-5.3,0.1,/
Cc1cc(Oc2ccc(Cl)cc2)nc(-c2ccccn2)n1,5.7,-6.7,-32.7*,0.4,0.4
NC(=O)NC(c1ccccc1)c1ccccc1F (centres undefined),4.4,0.3,/,/,0.2
Cc1noc(C)c1CSCC(=O)N(C)CC(=O)Nc1ccc(Cl)c(C(F)(F)F)c1,2.7,3.5,-2.3,1.9*,0.2
C/C=C/c1ccc([C@H]2[C@@H](CO)N(Cc3cncnc3)C23CN(C(C)=O)C3)cc1,/,/,0.6,-0.5,/
COc1ccc(N(C)S(=O)(=O)c2cccc(C(=O)Nc3ccc(OC)nc3)c2)cc1,7.1,1.9,-28.2,-0.1,0.7
COc1cc2c3c(c1OC)C1(C=CC(=NNC(N)=O)C=C1)CC3N(C(C)=O)CC2 (centres undefined),-3.0,-0.5,0.4,43.4*,-0.3
COc1ccc(/C=N/NC(=O)c2cccc([N+](=O)[O-])c2)cc1OC(=O)c1ccccc1,10.4,4.7,/,/,0.3
O=C(O)CCn1ncc2ccccc2c1=O,6.7,3.3,13.6,43.4*,-0.2
